The nature of assay [1]: small molecules captured by biotinylated probe aFSTL3 – biochemical, small-molecule microarray, fluorescence 635/667, stem cell growth factor project, primary screen (AID 1064).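 Further: measures binding of the biotinylated anti-FSTL3 antibody to printed compounds.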 As to conditions: higher = more signal.
The nature of assay [2]: binders from COS7 lysate, DM2A8 probe, primary screen, torsin A project, cell lysate, small-molecule microarray, fluorescence 635/667 (AID 1065). Particulars: higher = more signal, COS7 lysate expressing mutant human TOR1A.
Assay [3] in a line: small molecules captured by biotinylated probe aFGF2 – biochemical, small-molecule microarray, fluorescence 635/667, stem cell growth factor project, primary screen (AID 1067).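 Further: measures binding of biotinylated aFGF2 protein to printed compounds on slides; z-score merges feature fluorescence and signal-to-noise across triplicate slides.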 As to conditions: higher = more signal.
Assay [4] in a line: small molecules captured by biotinylated probe aFGF10 – biochemical, small-molecule microarray, fluorescence 635/667, stem cell growth factor project, primary screen (AID 1071).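 Further: score merges 667 nm spot intensity and signal to noise from triplicate slides.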 As to conditions: higher = more signal.
Assay [5] deals with Neurogenic locus notch homolog protein 2 (Homo sapiens) (UniProt Q04721). Kind of assay: small molecules binding Notch2 protein – biochemical, small-molecule microarray, 635 nm fluorescence, stem cell growth factors, primary screen (AID 1073). Particulars: higher = more signal.
Neurogenic locus notch homolog protein 2 (Homo sapiens), sequence (Q04721 whole entry, looked up, canonical isoform): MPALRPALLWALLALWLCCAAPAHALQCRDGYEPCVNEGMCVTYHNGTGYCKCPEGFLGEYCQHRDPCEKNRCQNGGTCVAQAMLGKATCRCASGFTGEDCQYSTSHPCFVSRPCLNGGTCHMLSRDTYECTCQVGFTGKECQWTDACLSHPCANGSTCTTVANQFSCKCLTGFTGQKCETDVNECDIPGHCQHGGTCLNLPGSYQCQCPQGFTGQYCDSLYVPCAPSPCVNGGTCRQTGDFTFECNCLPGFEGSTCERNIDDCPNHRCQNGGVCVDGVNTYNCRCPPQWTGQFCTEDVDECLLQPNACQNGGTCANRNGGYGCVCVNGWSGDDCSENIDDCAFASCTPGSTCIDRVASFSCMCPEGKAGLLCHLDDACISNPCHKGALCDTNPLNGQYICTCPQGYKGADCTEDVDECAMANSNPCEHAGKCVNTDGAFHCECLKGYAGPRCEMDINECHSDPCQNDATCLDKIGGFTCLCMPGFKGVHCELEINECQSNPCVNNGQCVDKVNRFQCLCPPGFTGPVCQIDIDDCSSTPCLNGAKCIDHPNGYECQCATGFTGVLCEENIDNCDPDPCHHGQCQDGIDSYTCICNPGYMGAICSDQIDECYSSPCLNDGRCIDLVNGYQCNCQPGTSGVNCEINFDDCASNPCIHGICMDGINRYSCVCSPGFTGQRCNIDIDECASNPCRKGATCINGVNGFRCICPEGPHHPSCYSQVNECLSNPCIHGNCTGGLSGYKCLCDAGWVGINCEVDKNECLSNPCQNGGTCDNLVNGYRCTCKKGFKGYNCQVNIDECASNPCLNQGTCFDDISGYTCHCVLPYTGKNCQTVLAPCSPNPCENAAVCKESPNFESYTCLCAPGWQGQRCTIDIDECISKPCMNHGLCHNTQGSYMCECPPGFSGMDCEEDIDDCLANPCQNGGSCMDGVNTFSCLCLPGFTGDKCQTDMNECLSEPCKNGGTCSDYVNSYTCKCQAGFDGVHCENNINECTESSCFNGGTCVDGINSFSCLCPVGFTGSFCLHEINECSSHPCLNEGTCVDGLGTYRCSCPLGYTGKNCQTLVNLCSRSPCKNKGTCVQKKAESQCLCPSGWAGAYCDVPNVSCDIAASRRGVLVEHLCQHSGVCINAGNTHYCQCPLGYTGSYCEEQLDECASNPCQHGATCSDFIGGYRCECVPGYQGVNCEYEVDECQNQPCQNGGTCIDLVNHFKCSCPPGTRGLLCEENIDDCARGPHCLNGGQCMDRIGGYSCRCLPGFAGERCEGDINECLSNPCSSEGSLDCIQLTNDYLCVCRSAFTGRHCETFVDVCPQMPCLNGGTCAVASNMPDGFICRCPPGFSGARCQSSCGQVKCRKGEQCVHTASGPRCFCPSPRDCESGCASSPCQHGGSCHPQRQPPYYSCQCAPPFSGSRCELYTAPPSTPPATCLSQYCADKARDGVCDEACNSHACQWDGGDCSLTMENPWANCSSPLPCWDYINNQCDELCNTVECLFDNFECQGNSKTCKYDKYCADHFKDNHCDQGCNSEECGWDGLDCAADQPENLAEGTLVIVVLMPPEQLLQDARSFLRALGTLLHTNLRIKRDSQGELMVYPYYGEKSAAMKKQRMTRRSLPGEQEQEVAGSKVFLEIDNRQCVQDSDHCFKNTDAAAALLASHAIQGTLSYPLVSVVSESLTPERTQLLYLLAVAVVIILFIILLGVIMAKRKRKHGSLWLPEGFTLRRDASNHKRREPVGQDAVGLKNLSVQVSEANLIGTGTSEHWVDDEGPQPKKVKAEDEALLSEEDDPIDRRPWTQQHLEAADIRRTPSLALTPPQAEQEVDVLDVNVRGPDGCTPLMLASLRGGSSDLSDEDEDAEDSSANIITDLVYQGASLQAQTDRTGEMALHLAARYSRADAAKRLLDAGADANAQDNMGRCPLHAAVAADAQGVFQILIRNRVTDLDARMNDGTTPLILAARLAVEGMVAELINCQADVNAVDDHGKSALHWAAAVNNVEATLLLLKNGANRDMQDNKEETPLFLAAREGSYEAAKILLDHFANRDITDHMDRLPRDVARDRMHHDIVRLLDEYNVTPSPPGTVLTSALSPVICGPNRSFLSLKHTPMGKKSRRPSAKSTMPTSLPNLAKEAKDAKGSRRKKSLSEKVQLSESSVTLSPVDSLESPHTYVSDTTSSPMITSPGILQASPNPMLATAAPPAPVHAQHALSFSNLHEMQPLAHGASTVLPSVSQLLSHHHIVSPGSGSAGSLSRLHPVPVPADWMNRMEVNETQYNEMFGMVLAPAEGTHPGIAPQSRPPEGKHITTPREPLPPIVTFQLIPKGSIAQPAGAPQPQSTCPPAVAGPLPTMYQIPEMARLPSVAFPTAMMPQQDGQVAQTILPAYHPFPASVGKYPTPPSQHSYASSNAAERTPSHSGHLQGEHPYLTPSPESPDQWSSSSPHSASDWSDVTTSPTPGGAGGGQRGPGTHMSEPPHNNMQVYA
Assay [6] has as its target Pro-neuregulin-1, membrane-bound isoform (Homo sapiens) (UniProt Q02297). Kind of assay: small molecules binding neuregulin-1 protein – biochemical, small-molecule microarray, fluorescence 635/667, psychiatric disease protein project, primary screen (AID 1075).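 Further: score combines 667 nm spot fluorescence with signal to noise.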 As to conditions: NRG1 binding, 635 nm fluorescence, higher = more signal.
For assay [7], the system named is Neuregulin-1 EGF-like domain. In words: small molecules binding NRG1 EGF domain – biochemical, small-molecule microarray, 635 nm fluorescence, primary screen (AID 1081).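 Further: binding of the protein to compounds printed on small-molecule microarray slides.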 As to conditions: higher = more signal.
A short description of assay [8]: FRG1 expression reporter modulators in myotubes – cell-based, C2C12 myotubes, firefly/Renilla luciferase, luminescence, FRG1 inhibition for FSHD, primary screen (AID 1084). Particulars: FRG1 promoter luciferase, higher = more signal, called active from +8 up or from −8 down.
Assay [9] is described as follows: small molecules captured by biotinylated probe aFST – biochemical, small-molecule microarray, fluorescence 635/667, stem cell growth factor project, primary screen (AID 1086).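 Further: score merges 667 nm fluorescence with signal-to-noise of each printed compound spot.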 As to conditions: higher = more signal.
Assay [10] is described as follows: binders of probe aHhip on microarray, primary screen, stem cell growth factor project, biochemical, small-molecule microarray, fluorescence 635/667 (AID 1087).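 Further: score merges spot fluorescence at 667nm with spot signal to noise ratio.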 As to conditions: higher = more signal.

Active and inactive are the calls of the source.

Pro-neuregulin-1, membrane-bound isoform (Homo sapiens), sequence (Q02297 whole entry, looked up, the tested form may be a part, canonical isoform): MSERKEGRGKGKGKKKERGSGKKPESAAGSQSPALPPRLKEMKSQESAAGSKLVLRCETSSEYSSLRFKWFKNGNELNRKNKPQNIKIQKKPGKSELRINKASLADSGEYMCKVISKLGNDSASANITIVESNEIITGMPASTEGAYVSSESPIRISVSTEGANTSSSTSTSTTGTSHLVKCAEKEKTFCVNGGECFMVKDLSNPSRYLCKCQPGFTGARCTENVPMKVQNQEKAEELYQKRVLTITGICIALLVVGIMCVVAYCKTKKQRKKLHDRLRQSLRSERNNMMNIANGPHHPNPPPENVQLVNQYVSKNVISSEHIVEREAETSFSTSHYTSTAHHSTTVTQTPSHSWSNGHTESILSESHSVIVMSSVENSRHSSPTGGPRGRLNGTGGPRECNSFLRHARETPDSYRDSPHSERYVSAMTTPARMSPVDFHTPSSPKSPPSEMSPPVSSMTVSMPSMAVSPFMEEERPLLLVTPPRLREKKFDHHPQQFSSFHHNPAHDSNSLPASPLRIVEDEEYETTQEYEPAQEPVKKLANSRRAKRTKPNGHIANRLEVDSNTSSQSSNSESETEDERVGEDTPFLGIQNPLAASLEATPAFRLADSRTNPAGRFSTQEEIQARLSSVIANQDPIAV

`NC(=O)[C@@]1(Cc2ccccc2)COC(c2ccc(OCCCO)cc2)=N1`: the composite z-score was 0.634 in assay [1]; 0.758 in assay [2]; -0.0594 in assay [3]; -0.281 in assay [4]; 0.29 in [5]; 1.37 in assay [6]. Moreover, the values for the composite z-score in assay [7], in assay [9] and in assay [10] were 1.16, 0.252 and -0.0684, respectively. Also, the z-score in [8] is 1.47 (inactive).
As for `COc1cccc(C)c1NC(=O)O[C@H]1[C@H](OC(=O)Nc2ccc3c(c2)OCO3)[C@@H](OC(=O)Nc2ccc3c(c2)OCO3)[C@@H](OC)O[C@@H]1CO`, the composite z-score in assay [1] was -0.0021; in assay [2], 0.893; in [3], 0.121; in assay [4] it was 1.07; in [5] it was 1.65; in assay [6], -0.0548. Moreover, the figures for the composite z-score in assay [7], in [9] and in assay [10] were 1.07, 1.17 and 0.0243, respectively. In assay [8], the z-score was 6.28 (inactive).
With `COc1ccc([Si](C)(C)[C@@H]2[C@@H](CCO)O[C@]3(C(=O)N(Cc4ccccc4)c4ccc(NC(=O)[C@H](C)O)cc43)[C@H]2C)cc1`, the composite z-score is -0.441 in assay [1]; 0.383 in assay [2]; -0.0505 in [3]; 0.8 in [4]; 1.23 in assay [5]; 1.13 in assay [6]. The composite z-score worked out at 1.13 in assay [7], 0.559 in [9] and 0.162 in [10]. Moreover, the z-score in assay [8] is -3.84 (inactive).
Regarding `COc1cc(NN2C(C(O)c3ccco3)C=CC3C(=O)N(C)C(=O)C32)cc(OC)c1OC` (stereo not given), the composite z-score was found to be 0.256 in [1]; 0.504 in assay [2]; 0.083 in assay [3]; 0.27 in assay [4]; 0.578 in assay [5]; 1.4 in [6]. Besides, the composite z-score in assay [7] turned out to be 1.38; in assay [9], 0.775; in [10], 0.837. The z-score in [8] is -0.389 (inactive).
Take `[N-]=[N+]=Nc1ccccc1C[C@@]1(C(N)=O)N=C(c2ccc(OCCCO)cc2)O[C@@H]1c1ccccc1N=[N+]=[N-]`: the composite z-score was 0.613 in assay [1]; 0.338 in [2]; -0.0751 in assay [3]; 0.684 in assay [4]; 1.45 in assay [5]; 0.467 in assay [6]. Besides, the composite z-score in assay [7] was determined as 1.26; in [9], 0.493; in assay [10], 0.0722. In addition, the z-score in assay [8] was 0.0144 (inactive).
On to `[N-]=[N+]=Nc1ccccc1C[C@@]1(C(=O)NCCN2CCOCC2)N=C(c2ccc(OCCCO)cc2)O[C@@H]1c1ccccc1N=[N+]=[N-]`, for which the composite z-score was 0.59 in [1]; 0.639 in assay [2]; -0.167 in assay [3]; 1.28 in [4]; 1.04 in assay [5]; 1.69 in assay [6]. Further, the composite z-score in [7] amounted to 1.29; in assay [9] it was 0.98; in assay [10], 0.122. In addition, the z-score in assay [8] was -2.04 (inactive).
Take `CCCCC=C[C@@H](NC(=O)OCc1ccccc1Cl)c1ccccc1`: the composite z-score in [1] was determined as 0.983; in [2], 0.199; in assay [3] it was 0.583; in [4], 0.711; in assay [5] it was 1.59; in assay [6], 1.51. The composite z-score was 1.19 in assay [7], 2.81 in assay [9] and 0.996 in assay [10]. In addition, the z-score in assay [8] was 1.31 (inactive).
With `CC(C)=C1C(=O)C(c2ccccc2)=C2CN3C(=O)N(CCc4ccccc4)C(=O)[C@]3(Cc3ccc(C(F)(F)F)cc3)[C@H]21`, the composite z-score in [1] was 1.11; in [2], -0.192; in assay [3], 0.0977; in assay [4] it was -0.122; in [5] it was 0.816; in assay [6], 0.757. Moreover, the composite z-score in [7] stood at 0.844; in [9], 0.693; in [10], 0.281. In addition, the z-score in [8] was 0.845 (inactive).
In the case of `CC(C)[Si]1(C(C)C)OCc2cc(C3CC3)nc(-c3ccc(Oc4ccccc4)cc3)c21`, the composite z-score in [1] is -0.0872; in [2] it was -0.502; in assay [3], -0.207; in assay [4], -0.18; in assay [5], -0.393; in assay [6] it was -0.65. Also, the composite z-score in assay [7] is -0.791; in assay [9] it was -0.15; in assay [10], -0.469. Besides, the z-score in assay [8] was -0.343 (inactive).
With `CCCCC(CC)C(O)C1C=CC2C(=O)N(C)C(=O)C2N1Nc1ccccc1` (stereo not given), the composite z-score in assay [1] is -0.245; in [2], 0.0145; in assay [3], -0.0454; in [4], 0.264; in assay [5], 0.846; in assay [6] it was 0.517. The composite z-score in assay [7] is 1.16; in assay [9] it was 0.388; in [10], -0.0994. Also, in assay [8], the z-score was -0.373 (inactive).
As to `CCC1=C2CN(Cc3ccccc3)[C@@H](C(=O)Cc3ccccc3)C2C=CCC1` (stereo not given in full), the composite z-score is -0.317 in assay [1]; -0.756 in [2]; -0.0909 in assay [3]; 0.083 in [4]; -0.227 in [5]; 0.271 in [6]. Besides, the composite z-score in assay [7] was 0.441; in assay [9], 0.0633; in assay [10] it was -0.0994. Besides, the z-score in [8] was -1.02 (inactive).
For `COC(=O)[C@@]1(Cc2ccccc2)[C@H]2c3cc(C(=O)N(C)C)n(Cc4ccc(C)o4)c3C[C@H]2CN1C(=O)c1ccccc1`, the composite z-score in [1] was found to be 1.97; in assay [2], 0.6; in [3], 0.632; in assay [4], 0.685; in assay [5] it was 1.36; in assay [6], 1.47. The composite z-score is 1.15 in assay [7], 1.91 in [9] and 0.414 in assay [10]. Further, the z-score in [8] was 0.495 (inactive).
In the case of `CC1=C2[C@@H](CCc3ccccc3)OB(O)C[C@@H]2[C@@H]2C(=O)N(C)C(=O)[C@@H]2C1`, the composite z-score in [1] is -0.366; in assay [2] it was -0.19; in assay [3], -0.104; in [4] it was 0.496; in assay [5], 0.849; in assay [6], 1.09. Besides, the results for the composite z-score in [7], in assay [9] and in assay [10] were -0.0884, 0.438 and -0.171, respectively. In addition, the z-score in [8] is 1.26 (inactive).
`C=CC[C@H](OC(=O)Nc1ccc(SC)cc1)c1ccc(O)c2ccccc12`: the composite z-score in assay [1] worked out at 0.0792; in [2], 0.104; in assay [3], 0.0536; in [4] it was 0.254; in assay [5] it was 1.3; in [6] it was 1.75. The composite z-score amounted to 1.33 in assay [7], 0.385 in [9] and 0.176 in assay [10]. Besides, in assay [8], the z-score is 7.23 (inactive).
As to `CCCCC(=C=CC[C@H](O)c1ccc(OCCO)cc1)CCO`, the composite z-score was -0.253 in [1]; -0.0707 in assay [2]; -0.114 in [3]; -0.161 in assay [4]; -0.425 in assay [5]; 1.48 in assay [6]. The composite z-score in [7] is 0.66; in assay [9], -0.493; in assay [10], 0.0156. Besides, the z-score in assay [8] is -0.572 (inactive).
Consider `NC(=O)NCC#Cc1ccc2c(c1)[C@]1(C(=O)N2)[C@H](c2ccccc2OCCO)N2[C@H](c3ccccc3)[C@H](c3ccccc3)OC(=O)[C@H]2[C@@H]1C(=O)NC[C@H](O)c1ccccc1`, for which the composite z-score in [1] is -0.0058; in [2], 1.37; in assay [3], -0.085; in [4], 0.262; in assay [5] it was -0.667; in assay [6], 0.319. Further, the results for the composite z-score in [7], in assay [9] and in assay [10] were -0.32, -0.312 and -0.122, respectively. For the same compound, the z-score in [8] is -0.308 (inactive).
Regarding `CCCCCN1CC=CC23O[C@@H]4/C=C\CCCOC(=O)C4[C@H]2C(=O)N(C(C)CO)[C@@H]3C1=O` (stereo not given in full), the composite z-score in assay [1] is 0.378; in [2], -1.3; in assay [3], -0.219; in assay [4], -0.756; in [5], -0.814; in [6], 1.15. Besides, the composite z-score was 1.16 in assay [7], -0.738 in assay [9] and -0.399 in assay [10]. For the same compound, in assay [8], the z-score is -0.508 (inactive).

Source of the values: PubChem BioAssay.
